The nature of test [1]: qHTS assay for small molecule agonists of the p53 signaling pathway - cell viability (AID 651633; calls by dose curve; further: nearly all actives have a fitted effect of over 30% in size; further: potency means the concentration at half of the fitted maximal effect). The method in brief: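 Viability counter-read: CellTiter-Glo luminescence (30 min, room temperature) in the same p53RE-bla plates. These plates had been exposed to compounds for 16 h at 37 C.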
For orientation: In qHTS, concentration-response curves come from the screen itself.

A short description of test [2]: qHTS assay for small molecules that induce genotoxicity in human embryonic kidney cells expressing luciferase-tagged ATAD5 - cell viability (AID 651634; calls by dose curve; further: nearly all actives have a fitted effect of over 25% in size; further: potency means the concentration at half of the fitted maximal effect). The method in brief:
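Seeding of 2,000 HEK293T ATAD5-luciferase cells per well preceded pin-tool compound transfer. Plates sat 15.5 hr at 37C under 5% CO2, then fluorescence was read after 30 min with CellTiter-Fluor.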

A short description of test [3]: qHTS assay for small molecule disruptors of the mitochondrial membrane potential (AID 720635). Further: potency means the concentration at half of the fitted maximal effect. An outline of the steps:
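Mitochondrial membrane potential tracked with Mito-MPS dye, red aggregates (ex 540/em 590 nm) against green monomers (ex 490/em 535 nm). Compound treatment 1 hr at 37C, dye 30 min in HepG2.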

Test [4] can be described thus: qHTS assay to test for compound auto fluorescence at 590 nm (red) in HepG2 cells (AID 720674). An outline of the steps: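 1 hr compound incubation on HepG2 cells, 37 C, 5% CO2; plate read ex 540 nm / em 590 nm; intensities reported as Rose Bengal sodium equivalents.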
Test [5] can be described thus: qHTS assay to test for compound auto fluorescence at 535 nm (green) in HepG2 cells (AID 720675).
Test [6] in a line: qHTS assay to test for compound auto fluorescence at 460 nm (blue) in HEK293 cells (AID 720678). An outline of the steps: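 Auto fluorescence in the blue band was quantified as triamterene equivalency. HEK293 cells were seeded at 2,000/well, dosed after a 4-5 hr attachment, and kept overnight at 37C before the 405/460 nm reading.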
Test [7] is described as follows: qHTS assay to test for compound auto fluorescence at 590 nm (red) in HEK293 cells (AID 720679). An outline of the steps:
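Autofluorescence equivalency to Rose Bengal sodium, 540/590nm, in HEK293 cells exposed overnight to 23 nL compound per well.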

Test [8] in a line: qHTS assay for small molecule disruptors of the mitochondrial membrane potential - cell viability (AID 720634; calls by dose curve; further: nearly all actives have a fitted effect of over 20% in size; further: potency means the concentration at half of the fitted maximal effect). The method in brief:
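Measuring cytotoxicity alongside mitochondrial potential, the screen quantified ATP by luminescence in HepG2 cells after 1 hr compound incubation and a 30 min room-temperature CellTiter-Glo step.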

Test [9] is described as follows: qHTS assay for small molecules that induce genotoxicity in human embryonic kidney cells expressing luciferase-tagged ATAD5 (AID 651632). Further: nearly all actives have a fitted effect of over 15% in size. The method in brief:
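Reporter cells (HEK293T) express luciferase-tagged ATAD5, a protein that accumulates after DNA damage. Treat 16 hr at 37C/5% CO2, add Amplite, wait 30 min at RT, and read luminescence.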

Values without a mark were called inactive. Results filed as inconclusive are left out. Activity calls are given as the source filed them. Unless noted, the call rests on the fitted dose curve; in most records, active means well fitted curve in the direction sought with a large enough effect in the repeat runs; inconclusive means weak or mixed curves; inactive means no such curve, though single readings can be large; an effect the other way counts as inactive or inconclusive.

For `O=C1C(=O)c2cccc3cccc1c23`, the Potency result in test [1] was “inactive”. Further, the Potency in [2] and in test [3] was 54.4 µM (active) throughout. The outcome in test [4], in test [5], in [6] and in test [7] was inactive.

Regarding `CCOP(=S)(OCC)Oc1cc(Cl)c(Br)cc1Cl`, the Potency result in [1] and in test [2] was “inactive” throughout. Also, the compound was called inactive in test [4], in [5], in test [6] and in [7].

On to `COP(=S)(Oc1cc(Cl)c(Br)cc1Cl)c1ccccc1` (centres undefined), for which, in test [2], the Potency entry is “inactive”. For the same compound, the Potency in test [8] and in [3] was 48.6 µM (active) throughout. The compound was classed as inactive in test [4], in test [5], in [6] and in test [7].

For the compound `O=C(O)C(F)(F)C(F)(F)C(F)(F)C(F)(F)C(F)(F)C(F)(F)C(F)(F)C(F)(F)C(F)(F)F`, the Potency result in test [9] and in test [8] was “inactive” each time. In addition, the compound was called inactive in [4], in [5], in test [6] and in test [7].

Consider `Clc1cc(C(Cl)(Cl)Cl)cnc1Cl`, for which the Potency result in test [1] and in test [8] was “inactive” throughout. Moreover, the compound was classed as inactive in test [4], in test [6] and in test [7].

Regarding `CCOP(=S)(Oc1ccc([N+](=O)[O-])cc1)c1ccccc1` (centres undefined), the Potency result in test [2] was “inactive”. Besides, in [3], the Potency was 21.7 µM (active). Moreover, the result in test [4], in test [5] and in [7] was inactive.

As to `CC1(C)CCC(Cc2ccc(Cl)cc2)C1(O)Cn1cncn1` (centres undefined), the Potency entry in [9] was “inactive”. Moreover, the Potency in test [8] and in test [3] was 54.5 µM (active) throughout. For the same compound, the compound was classed as inactive in test [4], in test [6] and in [7].

Turning to `Cl/C=C\Cl`, the Potency entry in test [1], in test [2], in test [8] and in test [3] was “inactive” each time. Further, the compound was called inactive in test [4], in test [5], in test [6] and in [7].

On to `Clc1cccc(SC2CCNCC2)n1`, for which the Potency entry in [2], in [8] and in [3] was “inactive” throughout. Further, the outcome in test [4], in test [5], in test [6] and in [7] was inactive.

As to `C[C@@H]1CC[C@H]2[C@@H](C)C(=O)O[C@@H]3O[C@@]4(C)CC[C@@H]1[C@]32OO4`, the Potency entry in test [1], in test [8] and in test [3] was “inactive” each time. Moreover, the result in test [4], in [5], in test [6] and in [7] was inactive.

On to `COCCOCCO`, for which the Potency entry in test [8] was “inactive”. Further, the outcome in test [4], in test [5], in [6] and in test [7] was inactive.

Consider `COP(=S)(OC)Oc1cc(Cl)c(I)cc1Cl`, for which the Potency entry in test [1] and in test [2] was “inactive” each time. The compound was called inactive in test [4], in [5], in test [6] and in [7].

On to `CCCCC(O)(Cn1cncn1)c1ccc(Cl)cc1Cl` (centres undefined), for which the Potency result in [9] was “inactive”. In [3], the Potency was 54.4 µM (active). Further, the compound was called inactive in test [4], in test [5], in test [6] and in test [7].

Consider `O=S(=O)(O)C(F)(F)C(F)(F)C(F)(F)C(F)(F)F`, for which the Potency result in [1], in test [2] and in [8] was “inactive” throughout. In addition, the compound was classed as inactive in test [4], in test [5] and in test [7].

Consider `CS/C(C)=N/OC(=O)N(C)SN(C)C(=O)O/N=C(\C)SC`, for which the Potency result in test [1], in test [8] and in [3] was “inactive” each time. The compound was called inactive in test [4], in [6] and in test [7].

On to `CC(C)(C)C(O)C(Oc1ccc(Cl)cc1)n1cncn1` (centres undefined), for which the Potency entry in test [9] was “inactive”. The compound was called inactive in test [4], in [6] and in test [7].

Take `C=CCN1CC[C@]23c4c5ccc(O)c4O[C@H]2C(=O)CC[C@@]3(O)[C@H]1C5`: the Potency result in test [1], in test [8] and in test [3] was “inactive” throughout. Besides, the call in [4], in test [5], in test [6] and in test [7] was inactive.

Take `c1cc2ccc3cccc4ccc(c1)c2c34`: the Potency result in [1] and in test [2] was “inactive” throughout. The outcome in [4], in test [5], in test [6] and in test [7] was inactive.

As for `COC(=O)C(Br)CBr` (centres undefined), the Potency result in test [1], in test [2] and in test [8] was “inactive” each time. Besides, the outcome in test [4], in [5], in test [6] and in [7] was inactive.

On to `O=C(N[C@H](c1ccccc1)[C@@H]1CN2CCC1CC2)c1c(Cl)ccc(C(F)(F)F)c1Cl`, for which the Potency result in test [1] and in test [2] was “inactive” each time. Besides, in test [3], the Potency was 43.9 µM (active). For the same compound, the compound was called inactive in test [4], in [5], in test [6] and in [7].

As for `ClCCCCBr`, the Potency entry in test [1] and in test [8] was “inactive” each time. The result in test [4], in test [6] and in [7] was inactive.

As for `O=C(NC(=O)c1c(F)cccc1F)Nc1cc(Cl)c(Oc2ncc(C(F)(F)F)cc2Cl)c(Cl)c1`, the Potency in test [1] was 7.37 µM (active). Moreover, the Potency result in test [2] was “inactive”. The compound was classed as inactive in [4], in test [6] and in test [7].

With `BrCC(Br)C1CCC(Br)C(Br)C1` (centres undefined), the Potency entry in [1], in test [2] and in test [8] was “inactive” throughout. Besides, the Potency in [3] was 27.2 µM (active). Also, the compound was classed as inactive in test [4], in test [5], in test [6] and in test [7].

`O=C1CN=C(c2ccccc2)c2cc(Cl)ccc2N1CC1CC1`: the Potency entry in test [2] and in [8] was “inactive” in each case. For the same compound, in test [3], the Potency is 51 µM (active). For the same compound, the compound was classed as inactive in test [4], in test [5], in test [6] and in [7].

The values above are taken from PubChem BioAssay (Tox21).
